Assay results as given in PubChem BioAssay AID504332 (National Center for Advancing Translational Sciences (NCATS), 2011).
Values joined by “and” are separate entries in the source; they are usually repeats but may differ in a detail not shown here. Equal values may be shown once. In all, about 350,000 compounds went through this assay and about 31,000 (8.9%) were called active. Inconclusive results (about 15%) are left out. Calls follow the shape of the dose curve; as a rule, active = well fitted inhibition curve with a large enough effect; inconclusive = small, poorly fitted or top-dose-only effect; inactive = no such curve, though single readings can be large or run the other way. What follows is part of a selection rich in actives, with near analogues and random picks from the rest. Entries that show only a call come without a potency. Some compounds were tested as several samples or in several runs, with calls that do not always agree.
Also: nearly all actives have a fitted effect of over 75% in size.
Potency is read from the fitted curve at half-maximal effect.

What follows are molecules tested against Histone-lysine N-methyltransferase EHMT2 (Homo sapiens) (UniProt Q96KQ7) (assay: qHTS Assay for Inhibitors of Histone Lysine Methyltransferase G9a). Settings: G9a H3K9 monomethylation, AlphaScreen, 2 h; series mostly up to 102 µM.
Sequence of Histone-lysine N-methyltransferase EHMT2 (Homo sapiens) (Q96KQ7 913-1193 limits assumed): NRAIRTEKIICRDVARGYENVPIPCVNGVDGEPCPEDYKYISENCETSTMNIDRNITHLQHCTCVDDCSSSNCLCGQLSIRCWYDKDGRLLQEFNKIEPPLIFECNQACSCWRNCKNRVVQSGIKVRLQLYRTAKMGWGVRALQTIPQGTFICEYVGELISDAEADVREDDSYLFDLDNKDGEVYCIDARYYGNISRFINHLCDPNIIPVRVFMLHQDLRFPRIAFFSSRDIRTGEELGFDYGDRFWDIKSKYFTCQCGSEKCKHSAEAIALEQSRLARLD
Procedure, shortened: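 AlphaScreen read-out: biotin-H3K9 peptide (500 nM) methylation by 20 nM enzyme with 20 uM SAM, 2 h at room temperature after 15 min compound preincubation; anti-monomethyl H3K9 antibody plus donor/acceptor beads, 10 min dark.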
For Cc1cc(/C=C2/C(=O)NC(=O)N(Cc3ccco3)C2=O)c(C)n1-c1ccc(C(=O)O)cc1, the Potency was 35.5 µM (active).
With c1ccc2c(c1)[I+]c1ccccc1-2 the activity, negative = inhibition was -19.1% [at 12.7 µM] (inactive).
For CCOC(=O)c1ncn2c1[C@@H]1CCCN1C(=O)c1cc(OC)ccc1-2, the activity, negative = inhibition was “inactive”.
NC[C@H](O)c1ccc(O)cc1 was tested, and the activity, negative = inhibition was 24.2% [at 21.5 µM] (inactive).
In the case of CCN(CC)CCOC(=O)c1cc2cc(COC)ccc2o1, the Potency is reported as 17.8 µM (active).
In the case of C[N+]1(C)CCOC(O)(c2ccc(-c3ccc(C4(O)C[N+](C)(C)CCO4)cc3)cc2)C1 (stereo not given), the Potency is reported as “inactive and 50.1 µM (active) and 20 µM (active)”.
COC(=O)COc1cc(C)cc2oc(=O)c3c(c12)CCCC3 was tested, and the activity, negative = inhibition was “inactive”.
In the case of Cc1nc2ccc(N3CCN(C)CC3)cc2nc1C, the activity, negative = inhibition is reported as “inactive”.
In the case of Cc1ccc(C)c(NC2=NCCCS2)c1, the activity, negative = inhibition is reported as “inactive”.
With c1ccc(N2CC[C@@]3(CCCNC3)C2)nc1 the activity, negative = inhibition was -39.9% [at 12.7 µM] (inactive).
For O=C(CCN1CCCCC1)NCC(=O)Nc1ccc(Br)cc1C(=O)c1ccccc1, the activity, negative = inhibition was -0.343% [at 59 µM] (inactive).
With CN(C)c1nc(N(C)C)nc(N(C#N)CCCl)n1 the Potency was 39.8 µM (active).
C=CCN1C(=O)C2(C(C(=O)OCC)=C(N)Oc3c2c(=O)oc2ccccc32)c2ccccc21 (stereo not given) was tested, and the activity, negative = inhibition was 10.8% [at 59 µM] (inactive).
With CSc1ccc(C(=O)C2CCCN(Cc3ccn[nH]3)C2)cc1 (stereo not given) the activity, negative = inhibition was “inactive”.
CN(C)/C=C(\C=[N+](C)C)c1[nH]ncc1[N+](=O)[O-] was tested, and the activity, negative = inhibition was “inactive”.
With CC(=O)NBr the activity, negative = inhibition was “inactive”.
In the case of Cc1cc2ccccn2c1C(C[N+](=O)[O-])c1c(F)cccc1Cl (stereo not given), the Potency is reported as 44.7 µM (active).
O=C(NC(=S)N1C[C@H]2C[C@H](C1)c1cccc(=O)n1C2)c1ccc(F)cc1 was tested, and the Potency was 35.5 µM (active).
In the case of CCN(CC)C(=O)c1ccc(NC(=O)c2cc(-n3cnnc3)ccc2Cl)cc1, the activity, negative = inhibition is reported as -47.2% [at 12.7 µM] (inactive).
In the case of CCCCC(=O)N/N=C/c1c(O)n(CCC2=CCCCC2)c(=O)[nH]c1=O, the activity, negative = inhibition is reported as “inactive”.
ClC(Cl)(Cl)c1ccccc1 was tested, and the activity, negative = inhibition was -20.6% [at 0.501 µM] (inactive).
For CCOc1ccc(C2SCC(=O)Nc3c2c(C)nn3C2CCOC(C)(C)C2)cc1 (stereo not given), the activity, negative = inhibition was “inactive”.
In the case of COC(=O)C1=C(c2ccccc2OCc2ccccc2)C[C@@H]2CC[C@H]1N2C(=O)NCc1ccc(OC)cc1, the activity, negative = inhibition is reported as -7.46% [at 2.33 µM] (inactive).
For CN(C)C(=O)Oc1ccc(NC(=O)N2CCOCC2)cc1, the activity, negative = inhibition was “inactive”.
For CCC(=O)CC(c1ccc([N+](=O)[O-])cc1)c1c(O)c2ccccc2oc1=O (stereo not given), the activity, negative = inhibition was “inactive”.
With COP(=O)(OC)C(NC(=O)c1ccc(C)cc1)C(Cl)(Cl)Cl (stereo not given) the activity, negative = inhibition was “inactive”.
With c1ccc2sc(SNC3CCCCC3)nc2c1 the Potency was 1.78 µM (active).
CCOC(=O)C(O)(c1ccc(N=Cc2ccccc2O)c(C)c1)C(F)(F)F (stereo not given) was tested, and the activity, negative = inhibition was “inactive”.
With COc1c(O)ccc2c1-c1c3c(cc4c1C(C2)N(C)CC4)OCO3 (stereo not given) the Potency was 39.8 µM (active).
CC(C)c1ccc(OCC(=O)N2CCCN(C)CC2)cc1 was tested, and the activity, negative = inhibition was “inactive”.
For CCOc1ccc(-c2cc(C)[n+](CCN(CC)CC)c(-c3ccc(OCC)cc3)c2)cc1, the activity, negative = inhibition was “inactive”.
Cc1nnc(NC(=O)c2cccn(Cc3cccc(F)c3)c2=O)s1 was tested, and the activity, negative = inhibition was “inactive”.
In the case of Cn1c(O)c(C=NCCCC(=O)O)c(=O)n(C)c1=O, the activity, negative = inhibition is reported as “inactive”.
In the case of O=C(Nc1cccc(F)c1)N1CC[C@@]2(CCCN(C(=O)Oc3ccccc3)C2)C1, the activity, negative = inhibition is reported as -11.3% [at 12.7 µM] (inactive).
In the case of Cn1c(O)c(C=NCCN2CCNCC2)c(=O)n(C)c1=O, the activity, negative = inhibition is reported as “inactive”.
In the case of COC(=O)N1C(c2ccccc2)C1c1ccccc1 (stereo not given), the activity, negative = inhibition is reported as “inactive”.
With CN(C)C(=O)NC(O)C(Cl)(Cl)Cl (stereo not given) the activity, negative = inhibition was “inactive”.
With O=C1NC(=O)C(C/C=C/c2ccccc2)C(=O)N1 the Potency was 25.1 µM (active).
In the case of CC(C)(O)c1[se]c2ccccc2c1I, the activity, negative = inhibition is reported as “inactive”.
In the case of O=Cc1cn(Cc2ccc(F)cc2Cl)c2ccccc12, the activity, negative = inhibition is reported as 41.7% [at 59 µM] (inactive).
With CC(C)c1c(CN(C)C(C)Cc2ccccc2)n(C)n(-c2ccccc2)c1=O (stereo not given) the activity, negative = inhibition was “inactive”.
With O=C(COC(=O)c1ccccc1)Nc1ccc(Cl)cc1C(=O)c1ccccc1 the activity, negative = inhibition was “inactive”.
For CN(C)CCN(CC1CCCN(Cc2ccccc2F)C1)C(=O)Cc1ccc(F)c(F)c1 (stereo not given), the activity, negative = inhibition was “inactive”.
In the case of O=C(N/N=C/c1c(O)n(C2CC2)c(=S)[nH]c1=O)c1ccccc1, the activity, negative = inhibition is reported as “inactive”.
With OCC#CC[N+]1(CC#Cc2ccccc2)CCCC1 the activity, negative = inhibition was “inactive”.
In the case of COCCNC(=O)CN1C2CCC1CC(O)(c1cccnc1)C2 (stereo not given), the activity, negative = inhibition is reported as “inactive”.
For Cc1cc(-c2n[nH]c(=S)n2-c2ccc(C)c(C)c2)no1, the Potency was 2.51 µM (active).
C=CCN1CCC2(C)c3cc(O)ccc3CC1[C@@H]2C (stereo not given in full) was tested, and the activity, negative = inhibition was “inactive”.
In the case of Cn1cc(/C=C/c2nc3ccccc3c(=O)n2-c2ccccc2)c2ccccc21, the activity, negative = inhibition is reported as “inactive”.
For O=C(Nc1cccc(OC(=O)N2CCCCC2)c1)N1CCOCC1, the activity, negative = inhibition was “inactive”.
In the case of CCN1CCN(c2nc3c(c(=O)[nH]2)CCC3)CC1, the activity, negative = inhibition is reported as “inactive”.
With O=c1[nH]c(=O)n(-c2ccccc2)c(O)c1C=NC12CN3CN(CN(C3)C1)C2 the activity, negative = inhibition was “inactive”.
Clc1cccc(Cl)c1Cl was tested, and the activity, negative = inhibition was 8.54% [at 0.501 µM] (inactive).
For CCOP(=O)(OCC)C(O)c1ccc(OC)cc1OC (stereo not given), the activity, negative = inhibition was “inactive”.
In the case of COc1ccc(Br)cc1CNCCc1cccc(Cl)c1, the Potency is reported as 20 µM (active).
With CC1CCCCN1Cc1cccnc1 (stereo not given) the Potency was 6.31 µM (active).
COC(=O)C1=C(c2ccc(F)cc2OCc2ccccc2)C[C@@H]2CC[C@H]1N2C(=O)NCc1ccc2[nH]ccc2c1 was tested, and the activity, negative = inhibition was 4.96% [at 0.501 µM] (inactive).
CC1C2Cn3c(nc4ccccc43)C1N(C)O2 (stereo not given) was tested, and the activity, negative = inhibition was 11.2% [at 12.7 µM] (inactive).
For CCOC(=O)C1SC2(C(F)(F)C(F)F)CC1(O)c1c(c(OC)c3occc3c1OC)O2 (stereo not given), the activity, negative = inhibition was -5.46% [at 59 µM] (inactive).
With Cc1ccccc1NC(=O)COC(=O)c1cc(C)n(C2CC2)c1C the activity, negative = inhibition was -5.25% [at 59 µM] (inactive).
CN1CCN(c2cc(N3CCNCC3)ccc2[N+](=O)[O-])CC1 was tested, and the activity, negative = inhibition was “inactive”.
For c1ccc(Cc2nn3c(Cn4cnc5ccccc54)nnc3s2)cc1, the Potency was 3.16 µM (active).
CN1CCN(Cc2ccccc2C(F)(F)F)CC1 was tested, and the activity, negative = inhibition was “inactive”.
With Cc1ccc(-c2cc(C(=O)N3CCC4(CC3)OCCO4)no2)cc1 the activity, negative = inhibition was “inactive”.
In the case of O=C(O)COc1ccccc1/C=C1\C(=O)NC(=O)N(CCC2=CCCCC2)C1=O, the Potency is reported as 50.1 µM (active).
For COc1ccc(S(=O)(=O)NCc2ccc(C(=O)N3CCC4(CC3)OCCO4)cc2)cc1, the activity, negative = inhibition was “inactive”.
For O=C(N/N=C/c1c(O)n(Cc2ccccc2)c(=O)[nH]c1=O)c1ccccc1, the activity, negative = inhibition was “inactive”.
In the case of CCc1cccc2c(C#N)cn(CC(=O)N3CCOCC3)c12, the activity, negative = inhibition is reported as 15.5% [at 12.7 µM] (inactive).
With Cc1cccc(-n2c(C)nc3cc(C(=O)N4CCC5(CC4)OCCO5)ccc32)c1 the activity, negative = inhibition was “inactive”.
In the case of C[C@@]12CC[C@H]3[C@@H](CC[C@]4(O)C[C@H](O)CC[C@@]34C=O)[C@]1(O)CC[C@@H]2C1=CC(=O)OC1, the activity, negative = inhibition is reported as 21.4% [at 21.5 µM] (inactive).
CCOCCc1c(O)[nH]c(=S)[nH]c1=O was tested, and the activity, negative = inhibition was “inactive”.
Oc1cc2c(cc1CN1CCN(c3ccccc3)CC1)OCO2 was tested, and the Potency was 10 µM (active).
O=C(CN1CCCCC1)Nc1ccc(Br)cc1C(=O)c1ccccc1Cl was tested, and the activity, negative = inhibition was “inactive”.
In the case of CC(C)N(CC#CCC1(O)c2ccccc2-c2ccccc21)C(C)C, the activity, negative = inhibition is reported as “inactive”.
With CN(C)S(=O)(=O)c1cc(C(=O)N2CCC(C(=O)O)(c3ccccc3)CC2)ccc1Cl the activity, negative = inhibition was “inactive”.
In the case of CCN(CC)P(=O)(Oc1cccc(C)c1)N(CC)CC, the activity, negative = inhibition is reported as “inactive”.
In the case of CC(C)n1c(=O)c(C=Nc2ccc(Br)cc2)c(O)n(Cc2ccco2)c1=O, the activity, negative = inhibition is reported as “inactive”.
CCOc1cc(N2CCOCC2)c(OCC)cc1NC(=O)C1=NN(c2cccc(C)c2)C(=O)CC1 was tested, and the Potency was 11.2 µM (active).
In the case of CCCCC/C=C\C/C=C\C/C=C\CCCCCCC(=O)NCCO, the activity, negative = inhibition is reported as 28.1% [at 59 µM] (inactive).
With Cc1cc(C)cc(NC(=S)NC2CC3CCCC(C2)N3Cc2cccs2)c1 (stereo not given) the activity, negative = inhibition was -45.2% [at 59 µM] (inactive).
For CN(C)c1ccc(NC(=O)CN2C3CCCC2CC(NC(=O)c2ccccc2)C3)cc1 (stereo not given), the Potency was 50.1 µM (active).
With O=C(CCC(=O)N1C[C@H]2C[C@@H](C1)c1cccc(=O)n1C2)NCc1ccccc1C(F)(F)F the activity, negative = inhibition was 12.2% [at 0.501 µM] (inactive).
In the case of CCN(CC)C(=O)c1ccc(NC(=O)c2sccc2-c2ccccc2)cc1, the activity, negative = inhibition is reported as “inactive”.
For NC(=O)Cn1cc(C(=O)c2ccccc2F)c2ccccc21, the activity, negative = inhibition was “inactive”.
For COc1ccc(C2N3CC(C)(C)CN23)cc1 (stereo not given), the activity, negative = inhibition was 12% [at 59 µM] (inactive).
For COc1ccccc1OC(=O)c1ccc(C)c(S(=O)(=O)N2CCOCC2)c1, the activity, negative = inhibition was “inactive”.
Cc1ccc(-n2c(/C=C/c3cccc(C(F)(F)F)c3)nc3ccccc3c2=O)cc1 was tested, and the activity, negative = inhibition was “inactive”.
CC(C)c1ccc(O)c(CN2CCN(c3ccccc3)CC2)c1 was tested, and the activity, negative = inhibition was “inactive”.
CCOC(=O)C(O)(c1ccc(N)c(OC)c1)C(F)(F)F (stereo not given) was tested, and the activity, negative = inhibition was -7.69% [at 2.33 µM] (inactive).
CCOC(=O)C(O)(c1ccc(NC(=O)c2ccco2)c(OC)c1)C(F)(F)F (stereo not given) was tested, and the activity, negative = inhibition was -45.5% [at 2.33 µM] (inactive).
With C/C=C/CC1(CC)C(=O)NC(=S)NC1=O the activity, negative = inhibition was “inactive”.
With CNC(=O)N(C)c1nnc(C(C)(C)C)s1 the activity, negative = inhibition was -1.28% [at 12.7 µM] (inactive).
COc1ccc(CCn2c(O)c(C=NCCCn3ccnc3)c(=O)[nH]c2=O)cc1OC was tested, and the activity, negative = inhibition was “inactive”.
Cc1ccc(N2C(=O)NC(=O)C(CCc3ccncc3)(Cc3cccc(Cl)c3Cl)C2=O)cc1 (stereo not given) was tested, and the activity, negative = inhibition was -9.85% [at 59 µM] (inactive).
For CCOC(=O)C(NS(=O)(=O)c1ccc(C)cc1)(C(F)(F)F)P(=O)(OCC(C)C)OCC(C)C (stereo not given), the Potency was 7.08 µM (active).
